# Test results from ChEMBL document CHEMBL1961873, “Compounds: GSK PKIS; Assays: Nanosyn kinase panel” (2012).
# Key:
# [1] = biological target: Mitogen-activated protein kinase 3 (Homo sapiens) (UniProt P27361); settings: at 1 µM;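 further: values are mean percent inhibition of MAPK3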
# [2] = biological target: SRSF protein kinase 3 (Homo sapiens) (UniProt Q9UPE1); settings: at 0.1 µM
# [3] = biological target: SRSF protein kinase 3 (Homo sapiens) (UniProt Q9UPE1); settings: at 1 µM
# [4] = biological target: Mitogen-activated protein kinase 14 (Homo sapiens) (UniProt Q16539); settings: at 0.1 µM
# Chain of Mitogen-activated protein kinase 14 (Homo sapiens) (Q16539 whole entry): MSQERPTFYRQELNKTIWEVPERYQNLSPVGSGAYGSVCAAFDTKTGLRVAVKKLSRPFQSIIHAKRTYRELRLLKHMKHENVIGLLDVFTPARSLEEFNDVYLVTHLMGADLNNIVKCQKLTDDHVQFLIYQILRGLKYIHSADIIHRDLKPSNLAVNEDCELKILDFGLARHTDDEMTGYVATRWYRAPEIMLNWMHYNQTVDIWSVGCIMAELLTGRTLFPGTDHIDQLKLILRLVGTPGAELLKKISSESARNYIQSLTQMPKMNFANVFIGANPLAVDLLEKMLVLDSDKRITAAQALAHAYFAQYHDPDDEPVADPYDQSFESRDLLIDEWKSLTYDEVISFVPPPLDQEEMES
# [5] = biological target: Mitogen-activated protein kinase 14 (Homo sapiens) (UniProt Q16539); settings: at 1 µM
# [6] = biological target: Mitogen-activated protein kinase 11 (Homo sapiens) (UniProt Q15759); settings: at 0.1 µM
# Chain of Mitogen-activated protein kinase 11 (Homo sapiens) (Q15759 whole entry): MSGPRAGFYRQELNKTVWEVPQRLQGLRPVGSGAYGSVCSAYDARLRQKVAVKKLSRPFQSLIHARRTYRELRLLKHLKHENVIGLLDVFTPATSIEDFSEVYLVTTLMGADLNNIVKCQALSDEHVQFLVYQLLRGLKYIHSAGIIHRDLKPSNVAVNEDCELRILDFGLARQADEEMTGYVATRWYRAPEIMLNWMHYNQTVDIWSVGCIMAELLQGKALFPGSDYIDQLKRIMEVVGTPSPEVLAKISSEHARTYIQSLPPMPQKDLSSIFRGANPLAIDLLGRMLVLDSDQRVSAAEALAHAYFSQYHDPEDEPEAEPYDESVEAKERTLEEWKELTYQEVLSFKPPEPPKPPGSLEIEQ
# [7] = biological target: Mitogen-activated protein kinase 11 (Homo sapiens) (UniProt Q15759); settings: at 1 µM
# [8] = biological target: T1, Mitogen-activated protein kinase 13 (Homo sapiens) (UniProt O15264); settings: at 0.1 µM
# T1 sequence (whole entry): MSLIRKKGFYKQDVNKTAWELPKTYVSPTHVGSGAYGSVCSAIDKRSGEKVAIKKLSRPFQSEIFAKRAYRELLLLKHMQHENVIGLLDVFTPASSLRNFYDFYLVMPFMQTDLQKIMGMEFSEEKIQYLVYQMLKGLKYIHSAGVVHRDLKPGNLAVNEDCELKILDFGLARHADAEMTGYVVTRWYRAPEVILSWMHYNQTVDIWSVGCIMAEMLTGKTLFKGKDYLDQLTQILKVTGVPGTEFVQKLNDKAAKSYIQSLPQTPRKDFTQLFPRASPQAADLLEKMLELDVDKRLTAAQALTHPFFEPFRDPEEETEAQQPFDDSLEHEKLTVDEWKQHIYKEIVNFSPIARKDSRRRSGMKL
# [9] = biological target: T1, Mitogen-activated protein kinase 13 (Homo sapiens); settings: at 1 µM
# [10] = biological target: T2, Mitogen-activated protein kinase 12 (Homo sapiens) (UniProt P53778); settings: at 0.1 µM
# T2 sequence (whole entry): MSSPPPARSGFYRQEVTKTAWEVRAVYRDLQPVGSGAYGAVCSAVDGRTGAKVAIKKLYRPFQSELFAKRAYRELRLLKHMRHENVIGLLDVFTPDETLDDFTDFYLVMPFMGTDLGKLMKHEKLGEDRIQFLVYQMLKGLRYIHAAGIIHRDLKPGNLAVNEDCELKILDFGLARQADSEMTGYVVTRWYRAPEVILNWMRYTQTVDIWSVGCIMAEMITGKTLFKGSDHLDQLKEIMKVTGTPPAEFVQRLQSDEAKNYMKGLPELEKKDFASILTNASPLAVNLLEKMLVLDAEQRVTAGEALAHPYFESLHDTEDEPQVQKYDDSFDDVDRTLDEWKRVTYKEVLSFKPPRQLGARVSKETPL
# [11] = biological target: T2, Mitogen-activated protein kinase 12 (Homo sapiens); settings: at 1 µM
# [12] = biological target: SRSF protein kinase 1 (Homo sapiens) (UniProt Q96SB4); settings: at 0.1 µM
# Chain of SRSF protein kinase 1 (Homo sapiens) (Q96SB4 whole entry, canonical isoform): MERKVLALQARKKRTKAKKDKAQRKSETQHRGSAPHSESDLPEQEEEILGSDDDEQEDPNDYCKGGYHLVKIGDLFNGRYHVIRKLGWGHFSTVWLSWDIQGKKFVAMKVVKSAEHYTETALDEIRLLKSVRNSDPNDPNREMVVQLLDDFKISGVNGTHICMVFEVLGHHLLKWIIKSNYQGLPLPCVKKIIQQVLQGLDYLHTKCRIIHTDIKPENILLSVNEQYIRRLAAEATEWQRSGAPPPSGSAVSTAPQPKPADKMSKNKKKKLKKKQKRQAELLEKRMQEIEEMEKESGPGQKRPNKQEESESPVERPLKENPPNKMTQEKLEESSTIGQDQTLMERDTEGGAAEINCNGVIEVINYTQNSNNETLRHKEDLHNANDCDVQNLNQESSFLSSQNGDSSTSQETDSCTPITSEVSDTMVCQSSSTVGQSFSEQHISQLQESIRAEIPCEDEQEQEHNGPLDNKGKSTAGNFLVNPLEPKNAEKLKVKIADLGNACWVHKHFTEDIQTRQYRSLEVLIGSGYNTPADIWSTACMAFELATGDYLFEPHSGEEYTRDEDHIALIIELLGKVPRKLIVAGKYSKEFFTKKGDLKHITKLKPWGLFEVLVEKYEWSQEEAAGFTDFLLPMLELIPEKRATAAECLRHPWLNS
# [13] = biological target: SRSF protein kinase 1 (Homo sapiens) (UniProt Q96SB4); settings: at 1 µM
# [14] = biological target: Phosphatidylinositol 4,5-bisphosphate 3-kinase catalytic subunit alpha isoform (Homo sapiens) (UniProt P42336); settings: at 0.1 µM
# Chain of Phosphatidylinositol 4,5-bisphosphate 3-kinase catalytic subunit alpha isoform (Homo sapiens) (P42336 whole entry, canonical isoform): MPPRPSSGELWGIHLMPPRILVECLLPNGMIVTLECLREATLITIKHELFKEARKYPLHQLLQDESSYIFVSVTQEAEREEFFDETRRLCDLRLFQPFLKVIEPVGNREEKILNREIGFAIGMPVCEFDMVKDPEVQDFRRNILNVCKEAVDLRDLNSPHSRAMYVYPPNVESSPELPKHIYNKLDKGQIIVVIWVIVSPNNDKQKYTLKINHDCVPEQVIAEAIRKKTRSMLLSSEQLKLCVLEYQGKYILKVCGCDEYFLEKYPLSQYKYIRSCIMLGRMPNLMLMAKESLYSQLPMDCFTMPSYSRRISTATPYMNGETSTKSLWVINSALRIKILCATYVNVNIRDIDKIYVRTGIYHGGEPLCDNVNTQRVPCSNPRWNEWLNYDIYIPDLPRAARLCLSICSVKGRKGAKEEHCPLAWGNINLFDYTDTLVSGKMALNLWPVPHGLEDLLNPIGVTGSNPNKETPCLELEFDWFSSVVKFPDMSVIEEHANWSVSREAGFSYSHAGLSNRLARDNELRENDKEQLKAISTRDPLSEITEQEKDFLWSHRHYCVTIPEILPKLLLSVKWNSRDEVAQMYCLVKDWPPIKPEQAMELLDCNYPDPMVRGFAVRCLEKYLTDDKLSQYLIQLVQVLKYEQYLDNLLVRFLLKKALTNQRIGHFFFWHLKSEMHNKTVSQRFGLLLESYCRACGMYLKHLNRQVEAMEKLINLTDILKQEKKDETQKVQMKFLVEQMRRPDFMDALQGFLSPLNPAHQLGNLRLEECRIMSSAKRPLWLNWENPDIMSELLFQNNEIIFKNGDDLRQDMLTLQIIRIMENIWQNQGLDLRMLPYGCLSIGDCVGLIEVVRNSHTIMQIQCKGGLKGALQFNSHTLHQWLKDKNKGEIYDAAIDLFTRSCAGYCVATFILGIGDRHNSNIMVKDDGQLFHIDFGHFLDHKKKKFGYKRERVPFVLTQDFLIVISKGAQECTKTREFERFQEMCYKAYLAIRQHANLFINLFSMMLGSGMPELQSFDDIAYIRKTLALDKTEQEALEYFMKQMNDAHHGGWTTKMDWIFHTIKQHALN
# [15] = biological target: Phosphatidylinositol 4,5-bisphosphate 3-kinase catalytic subunit alpha isoform (Homo sapiens) (UniProt P42336); settings: at 1 µM
# [16] = biological target: T3, Phosphatidylinositol 4,5-bisphosphate 3-kinase catalytic subunit delta isoform (Homo sapiens) (UniProt O00329); settings: at 0.1 µM
# T3 sequence (whole entry): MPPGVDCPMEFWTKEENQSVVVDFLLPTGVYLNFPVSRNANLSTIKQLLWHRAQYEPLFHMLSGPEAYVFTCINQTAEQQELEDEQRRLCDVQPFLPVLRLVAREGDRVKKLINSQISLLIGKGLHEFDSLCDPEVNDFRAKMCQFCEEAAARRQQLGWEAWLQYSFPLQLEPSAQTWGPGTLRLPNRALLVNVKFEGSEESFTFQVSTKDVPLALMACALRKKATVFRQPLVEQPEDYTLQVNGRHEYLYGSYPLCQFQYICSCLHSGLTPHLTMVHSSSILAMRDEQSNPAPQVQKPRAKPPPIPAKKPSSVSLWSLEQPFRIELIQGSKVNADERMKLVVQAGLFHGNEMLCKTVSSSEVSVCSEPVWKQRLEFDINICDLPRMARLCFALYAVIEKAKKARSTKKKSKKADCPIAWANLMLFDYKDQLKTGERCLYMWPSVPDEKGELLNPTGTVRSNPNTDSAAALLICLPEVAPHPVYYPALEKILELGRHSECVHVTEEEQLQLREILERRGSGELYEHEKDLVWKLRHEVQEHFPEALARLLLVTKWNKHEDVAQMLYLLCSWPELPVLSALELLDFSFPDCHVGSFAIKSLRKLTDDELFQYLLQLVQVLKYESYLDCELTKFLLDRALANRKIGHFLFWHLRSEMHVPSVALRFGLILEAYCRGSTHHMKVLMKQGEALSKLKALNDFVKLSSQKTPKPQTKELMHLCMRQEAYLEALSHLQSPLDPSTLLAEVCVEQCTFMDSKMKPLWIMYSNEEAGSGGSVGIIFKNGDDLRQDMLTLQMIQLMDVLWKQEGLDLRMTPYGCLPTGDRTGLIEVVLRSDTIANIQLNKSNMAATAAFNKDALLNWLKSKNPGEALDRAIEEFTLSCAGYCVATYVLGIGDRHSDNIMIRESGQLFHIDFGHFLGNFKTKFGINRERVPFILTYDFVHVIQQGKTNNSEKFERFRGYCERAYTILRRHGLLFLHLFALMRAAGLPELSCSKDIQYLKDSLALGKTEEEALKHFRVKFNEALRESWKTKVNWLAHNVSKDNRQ
# [17] = biological target: T3, Phosphatidylinositol 4,5-bisphosphate 3-kinase catalytic subunit delta isoform (Homo sapiens); settings: at 1 µM
# [18] = biological target: Phosphatidylinositol 4-kinase beta (Homo sapiens) (UniProt Q9UBF8); settings: at 0.1 µM
# Chain of Phosphatidylinositol 4-kinase beta (Homo sapiens) (Q9UBF8 2-816 limits assumed): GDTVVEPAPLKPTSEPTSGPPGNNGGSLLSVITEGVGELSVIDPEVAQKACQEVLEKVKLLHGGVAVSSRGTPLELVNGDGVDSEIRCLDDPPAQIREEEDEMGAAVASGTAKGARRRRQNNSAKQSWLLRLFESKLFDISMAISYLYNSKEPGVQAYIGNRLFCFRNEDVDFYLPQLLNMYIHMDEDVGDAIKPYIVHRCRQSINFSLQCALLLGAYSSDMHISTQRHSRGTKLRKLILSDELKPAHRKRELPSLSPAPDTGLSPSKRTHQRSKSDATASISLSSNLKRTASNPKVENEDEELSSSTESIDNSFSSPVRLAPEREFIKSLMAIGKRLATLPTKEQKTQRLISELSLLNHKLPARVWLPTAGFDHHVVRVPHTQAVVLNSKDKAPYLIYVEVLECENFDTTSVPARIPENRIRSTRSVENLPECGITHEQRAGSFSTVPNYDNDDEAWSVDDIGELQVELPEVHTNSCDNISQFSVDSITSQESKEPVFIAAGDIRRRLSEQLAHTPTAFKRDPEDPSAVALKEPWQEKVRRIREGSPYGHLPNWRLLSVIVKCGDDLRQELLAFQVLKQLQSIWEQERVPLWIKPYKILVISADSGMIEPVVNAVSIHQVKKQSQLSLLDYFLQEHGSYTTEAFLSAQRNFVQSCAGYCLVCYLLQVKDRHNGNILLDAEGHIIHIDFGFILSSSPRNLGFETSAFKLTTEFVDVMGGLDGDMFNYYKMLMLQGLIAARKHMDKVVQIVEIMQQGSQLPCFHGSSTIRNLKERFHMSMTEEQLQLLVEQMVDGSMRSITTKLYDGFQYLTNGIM
# [19] = biological target: Phosphatidylinositol 4-kinase beta (Homo sapiens) (UniProt Q9UBF8); settings: at 1 µM
# [20] = biological target: Sphingosine kinase 1 (Homo sapiens) (UniProt Q9NYA1); settings: at 0.1 µM;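 further: mean percent inhibition of SPHK1 activity, measured within the GSK PKIS screening panel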
# Chain of Sphingosine kinase 1 (Homo sapiens) (Q9NYA1 whole entry): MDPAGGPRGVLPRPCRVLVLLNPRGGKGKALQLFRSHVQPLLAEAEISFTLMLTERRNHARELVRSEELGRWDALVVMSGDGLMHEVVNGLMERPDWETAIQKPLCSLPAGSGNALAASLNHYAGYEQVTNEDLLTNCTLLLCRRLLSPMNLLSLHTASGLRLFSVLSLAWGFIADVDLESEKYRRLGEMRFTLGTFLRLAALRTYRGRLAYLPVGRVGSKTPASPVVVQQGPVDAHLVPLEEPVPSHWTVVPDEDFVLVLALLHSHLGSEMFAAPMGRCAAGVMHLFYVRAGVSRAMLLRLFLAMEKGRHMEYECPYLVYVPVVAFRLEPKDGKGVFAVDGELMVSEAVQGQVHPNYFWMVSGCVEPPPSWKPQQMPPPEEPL
# Chain of Mitogen-activated protein kinase 3 (Homo sapiens) (P27361 whole entry): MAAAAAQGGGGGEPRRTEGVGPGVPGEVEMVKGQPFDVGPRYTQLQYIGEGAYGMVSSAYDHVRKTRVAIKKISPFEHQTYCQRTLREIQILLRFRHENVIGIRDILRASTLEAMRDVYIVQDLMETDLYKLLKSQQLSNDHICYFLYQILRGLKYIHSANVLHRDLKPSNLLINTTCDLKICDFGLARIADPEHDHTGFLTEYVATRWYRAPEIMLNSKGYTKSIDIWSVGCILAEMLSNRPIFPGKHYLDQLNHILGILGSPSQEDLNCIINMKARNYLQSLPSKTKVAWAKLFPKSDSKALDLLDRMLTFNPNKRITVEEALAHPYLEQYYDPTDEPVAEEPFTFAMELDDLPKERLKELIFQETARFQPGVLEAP
# Chain of SRSF protein kinase 3 (Homo sapiens) (Q9UPE1 whole entry): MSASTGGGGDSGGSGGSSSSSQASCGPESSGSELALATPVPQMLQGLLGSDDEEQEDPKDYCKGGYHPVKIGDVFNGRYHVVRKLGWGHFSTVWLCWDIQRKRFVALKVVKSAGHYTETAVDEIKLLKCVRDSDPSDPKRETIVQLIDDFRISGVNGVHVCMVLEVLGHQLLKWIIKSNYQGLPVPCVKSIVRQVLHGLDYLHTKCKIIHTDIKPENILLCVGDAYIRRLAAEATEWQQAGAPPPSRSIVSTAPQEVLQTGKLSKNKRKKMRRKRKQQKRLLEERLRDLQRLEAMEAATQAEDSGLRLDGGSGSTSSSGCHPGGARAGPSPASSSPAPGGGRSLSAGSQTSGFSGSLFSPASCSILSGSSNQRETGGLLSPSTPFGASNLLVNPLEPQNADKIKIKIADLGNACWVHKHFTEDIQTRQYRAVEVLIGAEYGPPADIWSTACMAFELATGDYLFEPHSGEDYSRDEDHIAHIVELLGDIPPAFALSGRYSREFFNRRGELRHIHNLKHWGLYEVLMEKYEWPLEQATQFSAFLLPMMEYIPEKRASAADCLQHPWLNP
Compound,inhibition [1] [%],inhibition [2] [%],inhibition [3] [%],inhibition [4] [%],inhibition [5] [%],inhibition [6] [%],inhibition [7] [%],inhibition [8] [%],inhibition [9] [%],inhibition [10] [%],inhibition [11] [%],inhibition [12] [%],inhibition [13] [%],inhibition [14] [%],inhibition [15] [%],inhibition [16] [%],inhibition [17] [%],inhibition [18] [%],inhibition [19] [%],inhibition [20] [%]
O=C1NC(=O)C(c2ccc(Cl)cc2)=C1Nc1ccc(Cl)c(C(=O)O)c1,0,0.85,1.51,0.32,-0.58,-1.36,-1.39,-5.51,-3.8,-2.36,-2.21,1.64,3.21,1.09,2.23,3.38,2.76,-1.72,-4.96,-1.27
CC(=O)Nc1cccc(C#Cc2cncnc2Nc2ccc(OCc3cccc(F)c3)c(Cl)c2)n1,1.62,-0.01,3.44,-0.35,-1.8,0.21,3.12,-1.33,-1.57,-2.16,-1.66,1.83,6.55,1.06,-3.01,-2.12,-0.16,2.97,0.88,0.46
COc1cc2ncn(-c3cc(OCc4ccccc4C(F)(F)F)c(C(N)=O)s3)c2cc1OC,3.77,-2.16,5.51,9.41,9.56,3.98,7.82,5.41,5.14,4.2,6.13,-1.32,0.47,4.61,18.7,2.08,15.9,-3.15,1.79,1.28
CCCN1CCC=C(c2ccc(Nc3nc(Nc4ccccc4C(N)=O)c4cc[nH]c4n3)c(C)c2)C1,11.3,4.11,12.7,4.64,7.87,2.75,7.8,4.35,8.15,3.52,6.14,-2.75,12,4.1,19.9,1.79,17.8,-1.7,-0.01,0.57
COc1cc(C)c(NC(=O)CN(C)C)cc1Nc1nc(Nc2cccc(F)c2C(N)=O)c2cc[nH]c2n1,0.63,2.12,7.69,1.35,5.59,3.27,3.23,-0.43,1.87,0.52,1.38,-2.61,-3.29,0.75,0.03,0.12,2.2,5.07,1.45,–
CCN1CCC(CC(=O)Nc2n[nH]c3nc(-c4cccs4)c(Br)cc23)CC1,0.02,-0.78,2.42,-3.19,0.26,-1.99,3.07,-0.36,-1.98,-1.67,-2.22,1.28,1.67,-1.25,-0.57,0.69,2.28,4.28,-0.5,-0.97
COc1cc2c(cc1Nc1nc(N3CCc4ccccc43)c3cc[nH]c3n1)N(C(=O)CN(C)C)CC2,1.51,0.87,1.46,3.41,3.7,2.84,1.85,0.4,2.2,0.57,1.21,-1.43,-3.76,0.76,2.92,1.22,3.33,1.21,2.11,0.07
CC(C)=Cc1cccc2c1/C(=N/Nc1ccc(S(N)(=O)=O)cc1)C(=O)N2,2.62,-0.98,3.29,0.04,1.72,0.78,5.29,0.28,1.32,-0.48,-0.16,0.13,2.55,0.06,1.06,0.23,1.67,1.78,3.22,2.28
Nc1ncnc2occ(-c3ccc(NC(=O)Nc4cccc(C(F)(F)F)c4)cc3)c12,3.6,19,62.5,16.1,43.4,9.18,41,6.92,19.3,7.81,37.5,1.49,18.5,4.75,4.88,1.25,4.92,-1.39,1.22,0.57
CS(=O)(=O)Nc1ccc(N/C=C2\C(=O)Nc3ccccc32)cc1,-3.47,1.49,0.17,-4.68,-2.23,-0.39,3.42,-3.94,-3.87,-2.29,-0.19,1.24,1.9,-2.27,-1.98,-1.26,-0.45,-4.55,-0.72,-0.88
COc1cc(C=NNc2ncnc3c2cnn3-c2ccccc2)ccc1O,1.84,2.22,4.19,4.51,10.7,3.59,9.09,3.08,7.17,1.85,5.79,-0.73,0.63,6.59,15.9,8.17,18,-0.81,-0.12,-0.86
N#Cc1c(NC(=O)c2cccc3ccccc23)sc2c1CCCC2,0.11,-0.61,-2.89,2.97,5.23,0.78,4.42,2.16,3.76,2.38,2.56,-2.33,-3.29,1.58,4.62,2.32,4.96,-2.84,-0.74,-0.7
Cc1nn(C)c2cc(N(C)c3ccnc(Nc4cccc(S(N)(=O)=O)c4)n3)ccc12,0.11,-3.4,-1.66,4.32,19.7,3.77,25.1,1.54,4.16,-0.41,2.2,-1.51,-1.14,6.6,30.8,10.5,53.8,–,-0.74,-0.2
